# Measured values published in the supplement of paper PMC4022240.
# ± gives the standard deviation.
# Experiments:
# Assay in all cases: peptide microarray binding signal (635 nm), min-max normalized on array (fraction of array maximum); higher = stronger binding
# [1] = target: T1, HaloTag-ATRX ADD domain (163-292)
# T1 chain: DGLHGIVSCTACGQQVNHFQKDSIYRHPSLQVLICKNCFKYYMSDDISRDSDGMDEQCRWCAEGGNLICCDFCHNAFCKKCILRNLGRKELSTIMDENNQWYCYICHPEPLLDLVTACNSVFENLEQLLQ
# Method: (§1)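 Histone 13-mer peptides were synthesized as cellulose conjugates with a C-terminal 20-atom PEG linker and printed in triplicate on nitrocellulose. The sequence given is the unmodified backbone; PTMs (Kme1/2/3, Kac, Sph/Tph, Rme/Rme2a/Rme2s, Rcit) are listed in the label and the 'peptide modifications' condition. Slides were probed at 4 °C for 1 h with biotin-labelled (HQ)5-HaloTag reader fusions (ATRX-ADD, ING2-PHD) then streptavidin-Alexa647, or with rabbit histone antibodies then anti-rabbit Alexa647. The mean 635 nm signal of the triplicate spots was scaled 0-1 between the lowest and highest values on each array.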
# [2] = target: HaloTag-ING2 PHD (mouse Ing2 200-280)
# Method: as §1
# [3] = target: anti-H3K4me3 antibody ab8580
# Method: as §1
# [4] = target: anti-H3K9me3 antibody ab8898
# Method: as §1
# [5] = peptide region: H2B 17-29, peptide modifications: H2BK20ac H2BK24ac H2BK27ac H2BK28ac, binder concentration: 1:2,000 dilution
# [6] = peptide region: H2B 17-29, peptide modifications: H2BK20ac H2BK24ac H2BK27ac H2BK28ac, binder concentration: 1:10,000 dilution
# [7] = peptide region: H2B 7-19, peptide modifications: H2BK12ac H2BK16ac, binder concentration: 1:2,000 dilution
# [8] = peptide region: H2B 7-19, peptide modifications: H2BK12ac H2BK16ac, binder concentration: 1:10,000 dilution
# [9] = peptide region: H2B 7-19, peptide modifications: H2BK12ac H2BS14ph H2BK15ac, binder concentration: 1:2,000 dilution
# [10] = peptide region: H2B 7-19, peptide modifications: H2BK12ac H2BS14ph H2BK15ac, binder concentration: 1:10,000 dilution
# [11] = peptide region: H2B 17-29, peptide modifications: H2BK20ac H2BK23ac, binder concentration: 1:2,000 dilution
# [12] = peptide region: H2B 17-29, peptide modifications: H2BK20ac H2BK23ac, binder concentration: 1:10,000 dilution
# [13] = peptide region: H2B 7-19, peptide modifications: H2BS14ph, binder concentration: 1:2,000 dilution
# [14] = peptide region: H2B 7-19, peptide modifications: H2BS14ph, binder concentration: 1:10,000 dilution
binder,measurement,setting,value
AVTKAQKKDGKKR [H2B 17-29 A V T Kac A Q K Kac D G Kac Kac R],peptide microarray binding signal,"[1]; peptide region: H2B 17-29, peptide modifications: H2BK20ac H2BK24ac H2BK27ac H2BK28ac, binder concentration: 50 nM",0.00276 ± 5.2e-05
same,peptide microarray binding signal,"[1]; peptide region: H2B 17-29, peptide modifications: H2BK20ac H2BK24ac H2BK27ac H2BK28ac, binder concentration: 500 nM",0.00419 ± 0.00026
same,peptide microarray binding signal,"[2]; peptide region: H2B 17-29, peptide modifications: H2BK20ac H2BK24ac H2BK27ac H2BK28ac, binder concentration: 10 nM",0.00436 ± 0.00021
same,peptide microarray binding signal,"[2]; peptide region: H2B 17-29, peptide modifications: H2BK20ac H2BK24ac H2BK27ac H2BK28ac, binder concentration: 100 nM",0.00489 ± 0.00035
same,peptide microarray binding signal,[3]; [5],0.000472 ± 1.7e-05
same,peptide microarray binding signal,[3]; [6],0.000856 ± 8.9e-06
same,peptide microarray binding signal,[4]; [5],0.000468 ± 1.8e-05
same,peptide microarray binding signal,[4]; [6],0.000692 ± 7.3e-06
APAPKKGSKKAVT [H2B 7-19 A P A P K Kac G S K Kac A V T],peptide microarray binding signal,"[1]; peptide region: H2B 7-19, peptide modifications: H2BK12ac H2BK16ac, binder concentration: 50 nM",0.0107 ± 0.00094
same,peptide microarray binding signal,"[1]; peptide region: H2B 7-19, peptide modifications: H2BK12ac H2BK16ac, binder concentration: 500 nM",0.00552 ± 0.0027
same,peptide microarray binding signal,"[2]; peptide region: H2B 7-19, peptide modifications: H2BK12ac H2BK16ac, binder concentration: 10 nM",0.00734 ± 0.00071
same,peptide microarray binding signal,"[2]; peptide region: H2B 7-19, peptide modifications: H2BK12ac H2BK16ac, binder concentration: 100 nM",0.0104 ± 0.0012
same,peptide microarray binding signal,[3]; [7],0.000302 ± 2.2e-05
same,peptide microarray binding signal,[3]; [8],0.0016 ± 0.00014
same,peptide microarray binding signal,[4]; [7],0.00136 ± 0.00029
same,peptide microarray binding signal,[4]; [8],0.00127 ± 8.9e-05
APAPKKGSKKAVT [H2B 7-19 A P A P K Kac G Sph Kac K A V T],peptide microarray binding signal,"[1]; peptide region: H2B 7-19, peptide modifications: H2BK12ac H2BS14ph H2BK15ac, binder concentration: 50 nM",0.00266 ± 0.00014
same,peptide microarray binding signal,"[1]; peptide region: H2B 7-19, peptide modifications: H2BK12ac H2BS14ph H2BK15ac, binder concentration: 500 nM",0.00105 ± 0.00012
same,peptide microarray binding signal,"[2]; peptide region: H2B 7-19, peptide modifications: H2BK12ac H2BS14ph H2BK15ac, binder concentration: 10 nM",0.00221 ± 5.8e-05
same,peptide microarray binding signal,"[2]; peptide region: H2B 7-19, peptide modifications: H2BK12ac H2BS14ph H2BK15ac, binder concentration: 100 nM",0.00241 ± 8e-05
same,peptide microarray binding signal,[3]; [9],7.55e-05 ± 1.7e-06
same,peptide microarray binding signal,[3]; [10],0.000571 ± 1.1e-05
same,peptide microarray binding signal,[4]; [9],0.000362 ± 1.3e-05
same,peptide microarray binding signal,[4]; [10],0.00075 ± 2.1e-05
AVTKAQKKDGKKR [H2B 17-29 A V T Kac A Q Kac K D G K K R],peptide microarray binding signal,"[1]; peptide region: H2B 17-29, peptide modifications: H2BK20ac H2BK23ac, binder concentration: 50 nM",0.00492 ± 0.00049
same,peptide microarray binding signal,"[1]; peptide region: H2B 17-29, peptide modifications: H2BK20ac H2BK23ac, binder concentration: 500 nM",0.002 ± 0.0004
same,peptide microarray binding signal,"[2]; peptide region: H2B 17-29, peptide modifications: H2BK20ac H2BK23ac, binder concentration: 10 nM",0.00477 ± 0.00013
same,peptide microarray binding signal,"[2]; peptide region: H2B 17-29, peptide modifications: H2BK20ac H2BK23ac, binder concentration: 100 nM",0.00333 ± 0.00048
same,peptide microarray binding signal,[3]; [11],0.000321 ± 3.2e-05
same,peptide microarray binding signal,[3]; [12],0.00097 ± 7e-05
same,peptide microarray binding signal,[4]; [11],0.000408 ± 6.9e-06
same,peptide microarray binding signal,[4]; [12],0.000634 ± 1.2e-05
APAPKKGSKKAVT [H2B 7-19 A P A P K K G Sph K K A V T],peptide microarray binding signal,"[1]; peptide region: H2B 7-19, peptide modifications: H2BS14ph, binder concentration: 50 nM",0.00226 ± 0.00011
same,peptide microarray binding signal,"[1]; peptide region: H2B 7-19, peptide modifications: H2BS14ph, binder concentration: 500 nM",0.00381 ± 2.8e-05
same,peptide microarray binding signal,"[2]; peptide region: H2B 7-19, peptide modifications: H2BS14ph, binder concentration: 10 nM",0.00263 ± 3.9e-05
same,peptide microarray binding signal,"[2]; peptide region: H2B 7-19, peptide modifications: H2BS14ph, binder concentration: 100 nM",0.00163 ± 1.7e-05
same,peptide microarray binding signal,[3]; [13],0.000302 ± 3.1e-06
same,peptide microarray binding signal,[3]; [14],0.000799 ± 1.7e-05
same,peptide microarray binding signal,[4]; [13],0.000438 ± 3.5e-05
same,peptide microarray binding signal,[4]; [14],0.00075 ± 4e-05
